dFosB activator: enhances mouse delta FosB homodimer DNA binding; activation, % at 25 µM; AID 493131; P13346; 340,000 compounds, 0.99% hits; purified delta FosB, TAMRA-CDK5 oligo fluorescence polarization; percent of positive-control signal above neutral wells;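 active = mean activation above about 17%, with every replicate also reaching it, limit read from the data, passing the limit was not always enough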
FID counter: fluorescent intercalator displacement, NS3 helicase counter-screen. inhibition, % at 7.9 µM. DNA fluorescent intercalator displacement, fluorescence. 290,000 compounds, 0.17% hits; in the data active = inhibition above about 37%;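 also: 0% = vehicle and 100% = reference compound; higher means more ethidium bromide displaced from hairpin DNA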
MEKK2 WT-MEK5: raises or lowers MEK5 binding to wildtype human MEKK2 PB1 domain | bead flow cytometry, Alexa488-MEK5 binding to MEKK2 WT; actives lie on both sides | binding response (% of control), % at 10 µM | AID 1531 | 290,000 compounds, 1.1% hits | Q9Y2U5; in the data active = binding response below about 67% or above about 130%
MEKK3 PB1 HTS: MEKK3-MEK5 PB1 interaction, increase or decrease | Q99759 | bead-based flow cytometry, Alexa488-MEK5 binding to MEKK3; actives lie on both sides; 0 = blocked by unlabeled MEK5, 100 = vehicle | binding response (% of control), % at 10 µM | 290,000 compounds, 1.4% hits;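 active = binding response more than 3 SD above or below the average of its plate-row segment, actives on both sides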;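 also: Alexa488 bead fluorescence after subtracting the streptavidin-only scavenger bead signal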
Target sequence (Q99759 whole entry, looked up): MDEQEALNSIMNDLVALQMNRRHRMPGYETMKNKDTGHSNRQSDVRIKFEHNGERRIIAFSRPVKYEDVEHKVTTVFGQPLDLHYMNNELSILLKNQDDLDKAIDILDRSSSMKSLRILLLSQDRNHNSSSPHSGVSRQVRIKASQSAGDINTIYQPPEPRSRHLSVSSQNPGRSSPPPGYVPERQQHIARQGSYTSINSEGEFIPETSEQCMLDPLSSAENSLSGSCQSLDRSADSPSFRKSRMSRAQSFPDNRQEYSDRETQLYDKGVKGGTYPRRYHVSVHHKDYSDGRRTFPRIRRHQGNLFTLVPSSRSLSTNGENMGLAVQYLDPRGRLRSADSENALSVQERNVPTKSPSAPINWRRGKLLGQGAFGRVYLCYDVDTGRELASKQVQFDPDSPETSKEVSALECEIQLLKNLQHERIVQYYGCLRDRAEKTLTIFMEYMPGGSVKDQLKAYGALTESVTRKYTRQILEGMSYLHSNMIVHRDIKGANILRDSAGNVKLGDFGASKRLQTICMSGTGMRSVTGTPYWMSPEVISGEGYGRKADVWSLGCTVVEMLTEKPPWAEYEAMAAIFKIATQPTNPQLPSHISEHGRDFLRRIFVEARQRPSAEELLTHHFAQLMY
MEKK2 mut-MEK5: signal of MEK5 binding to mutant human MEKK2 PB1 domain. bead flow cytometry, Alexa488-MEK5 binding to MEKK2 mutant. percent response, % at 10 µM. 290,000 compounds, 0.35% hits; in the data active = percent response above about 24%, passing the limit was not always enough
MEKK2wt confirm: raises or lowers MEK5 binding to wildtype human MEKK2, retest | AID 1892 | bead flow cytometry, Alexa488-MEK5 binding to MEKK2 WT; actives lie on both sides | shares compounds with MEKK3 PB1 HTS | binding response (% of control), % at 10 µM | 5,900 compounds, 2.4% hits; in the data active = binding response below about 16% or above about 210%; inactive = in between
MEKK2mut confirm: signal of MEK5 binding to mutant human MEKK2, retest. 5,900 compounds, 2% hits. percent response, % at 10 µM. shares compounds with MEKK3 PB1 HTS. bead flow cytometry, Alexa488-MEK5 binding to MEKK2 mutant; in the data active = percent response mostly above about 71%, no sharp cut-off; inactive = mostly below about 38%;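 also: higher means compound restores mutant binding toward wildtype level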
MEKK3-MEK5 inh: MEKK3-MEK5 PB1 inhibition, single concentration confirmation; shares compounds with MEKK3 PB1 HTS; bead flow cytometry, Alexa488-MEK5 binding to MEKK3; active compounds read low; binding response (% of control), % at 10 µM; 5,900 compounds, 1.8% hits;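 active = binding response below 72% of control, or above a set upper limit, though filed actives all read lower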;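 also: 100% = DMSO only wells and 0% = binding blocked by excess unlabeled MEK5; lower values mean stronger disruption of MEK5 binding to MEKK3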
An asterisk follows results filed as active; ? = inconclusive; . = not tested or not shown; [ ] = remark or other dose. In the library only some 2.9% were active in any assay of this set; here they are far more common.

SMILES	dFosB activator	FID counter	MEKK2 WT-MEK5	MEKK3 PB1 HTS	MEKK2 mut-MEK5	MEKK2wt confirm	MEKK2mut confirm	MEKK3-MEK5 inh
CCCCNC(=S)NCC(c1ccccc1)c1c[nH]c2ccccc12 (stereo unspecified)	-12	-8	106	103	13	.	.	.
CC1CCN(C(=O)c2ccc3c(c2)OCO3)CC1	4	-8	104	99	6	.	.	.
COc1ccccc1NC(=O)Cn1nnc(C(=O)NCc2ccc3c(c2)OCO3)c1N	?	-22	102	101	1	.	.	.
Cc1cc(C)c(OCCCCCNCCO)c(C)c1	-1	11	22*[inhibitor]	12*[inhibitor]	-17	107	2	103
CCOC(=O)c1c(-c2ccc(C)o2)csc1NC(=S)NC(=O)N(C)C	-14	-19	109	106	3	.	.	.
COc1ccc(C(CC(=O)N2CCOCC2)c2c(O)cc(OC)cc2OC)cc1 (stereo unspecified)	-4	.	165*	133*	0	102	4	96
COc1ccc(CN(C)c2ccc(S(=O)(=O)N3CCN(C)CC3)cc2[N+](=O)[O-])cc1OC	-5	.	.	.	.	.	.	.
CCC1SC(CC)C(=O)N(CC(=O)Nc2ccc3c(c2)OCO3)C1=O (stereo unspecified)	-7	-1	102	133*	0	109	3	102
COC(=O)c1ccccc1OCCCCN1CC(C)OC(C)C1 (stereo unspecified)	2	7	102	152*	1	109	12	108
CCOc1cc(C2C(C#N)=C(N)OC(C)=C2C(C)=O)c(Br)c(Br)c1OC(C)C (stereo unspecified)	-7	-20	94	68*[inhibitor]	0	96	-4	100
CC(C)n1cc(C(=O)N2CCCC(Nc3ccc(F)c(F)c3)C2)cn1 (stereo unspecified)	4	-10	96	96	-6	.	.	.
O=C(COC(=O)c1ccc(O)cc1O)NC(=O)NCc1ccccc1	-12	.	.	.	.	.	.	.
N#CC1=C(N)NC(SCC(=O)O)=C(C#N)C12CCCC2	-5	-3	104	105	5	.	.	.
Cc1onc(-c2ccccc2)c1C(=O)Nc1sc2c(c1C(N)=O)CCC2	-7	-8	2.0*[inhibitor]	2.0*[inhibitor]	-15	106	0	98
c1ccc(-n2nnnc2Oc2cccc3cccnc23)cc1	-4	-14	-8.0*[inhibitor]	0.0*[inhibitor]	-25	97	-5	103
Cc1ccc(N2CCN(S(=O)(=O)c3c(C)nc4scc(C)n4c3=O)CC2)c(C)c1	-5	-55	93	98	-4	.	.	.
CCN(CCNC(=O)C1CCN(Cc2nc(-c3cccc(Cl)c3)oc2C)CC1)c1ccccc1	-7	25	188*	109	20	138	15	101
CN(C(=O)CSc1nnc(-c2ccccc2)c(-c2ccccc2)n1)C1CCS(=O)(=O)C1 (stereo unspecified)	-2	-19	112	137*	1	103	1	101
COc1ccc(NC(=O)COC(=O)CNC(=O)c2cc(OC)c(OC)c(OC)c2)cc1	-4	-13	105	145*	0	104	4	103
O=c1n(Cc2ccccc2Cl)nc2n1-c1ccccc1SC2	-3	-13	89	94	-6	.	.	.
CCOc1ccc(/C=C/C(=O)c2ccccc2)cc1	-1	-14	94	95	-6	.	.	.
COCCNC(=O)CSc1nc(-c2ccc(OC)c(OC)c2)cc(C(F)(F)F)n1	-2	-8	87	79*[inhibitor]	-12	93	0	89
CCOC(=O)C1=NN(C(C)=O)C2(CC(=O)N(c3cccc(C)c3)C2=O)C1 (stereo unspecified)	-13	1	104	139*	0	105	-3	103
Cc1cccc(OCC(=O)Nc2ccc3c(c2)OCO3)c1C	0	-17	2.0*[inhibitor]	2.0*[inhibitor]	-15	95	-10	99
N=c1oc2ccccc2cc1-c1nc(-c2ccc(Cl)cc2)cs1	-7	-8	97	128*	-2	91	-9	98
SMILES	dFosB activator	FID counter	MEKK2 WT-MEK5	MEKK3 PB1 HTS	MEKK2 mut-MEK5	MEKK2wt confirm	MEKK2mut confirm	MEKK3-MEK5 inh
COc1ccccc1CNC(=O)CSc1nnc2ccc(-c3cccnc3)nn12	-7	-6	103	105	171*	101	-3	102
COc1ccc(/C=C2\SC(=O)N(CC(=O)NCCC(C)C)C2=O)cc1OC	14	-1	99	100	3	.	.	.
CCN(CC)C(=O)CSc1nnc(-c2ccc(O)cc2)n1CC1CCCO1 (stereo unspecified)	-4	-5	133	136*	11	104	5	106
Cc1nn(-c2ccccc2)c(C)c1NC(=O)COC(=O)Cc1ccccc1F	-5	.	.	.	.	.	.	.
COc1ccc(/C=N/NC(=O)CCC(=O)Nc2ccccc2)cc1OC	5	-7	101	107	3	.	.	.
CC(C)c1ccc(NC(=O)CSc2n[nH]c(=O)n2Cc2ccco2)cc1	.	-21	104	104	1	.	.	.
O=S(=O)(NCC1CCC(NS(=O)(=O)c2c(F)cccc2F)CC1)c1ccc2c(c1)OCCO2 (stereo unspecified)	11	.	.	.	.	.	.	.
COc1cccc2cc(C(=O)N(Cc3ccccc3)CC3CCCO3)c(=O)oc12 (stereo unspecified)	-5	-24	88	124*	5	100	7	100
CCN(CC)c1ccc(C=Nc2ccc(N(C)C)cc2)c(O)c1	-13	-3	-21*	94	79*	100	-7	101
CCC(C(=O)NCc1cccnc1)n1nc(C)n2c(cc3occc32)c1=O (stereo unspecified)	-2	-7	104	106	3	.	.	.
CC(C)C[C@@H](CNCC(=O)[C@H](C)NC(=O)c1[nH]cnc1C(=O)N[C@@H](C)CN)NC(=O)c1nc[nH]c1C(=O)N[C@@H](C)C(=O)O	-10	.	.	.	.	.	.	.
CCn1nc(C)c(CNC(=O)c2cc(COc3ccc(F)cc3Cl)on2)c1C	-10	-39	100	104	1	.	.	.
C#CCOCCOCCOCCNc1nc(N2CCN(C(=O)[C@H]([C@@H](C)CC)n3cc([C@@H](N)CC(C)C)nn3)CC2)nc(N2CCN(C(=O)[C@H](Cc3ccc(O)cc3)n3cc([C@@H](N)C(C)CC)nn3)CC2)n1 (stereo partly specified)	13	35	156*	106	21	129	15	103
COc1ccc2oc(C(=O)Nc3ccc(S(=O)(=O)N(C)C4CCN(C)CC4)cc3)c(C)c2c1	-64	29	157*	107	17	159	28	105
CCS(=O)(=O)N1CCC(NC(=O)C(Cc2ccc(OC)c(OC)c2)NC(C)=O)CC1 (stereo unspecified)	-5	-1	103	100	-1	.	.	.
O=C(Nc1ccccc1)/C(=C\c1ccncc1)NC(=O)c1ccccc1	-2	-1	120	131*	6	96	-2	94
O=C(N/N=C/c1ccc([N+](=O)[O-])cc1)c1cnccn1	.	-3	64	66*[inhibitor]	-19	96	-4	93
CCN(CC)CCN(Cc1cc2cc3c(cc2[nH]c1=O)OCO3)C(=S)NC	2	0	108	103	2	.	.	.
O=S(=O)(c1cccc(Cl)c1)N1CCN(S(=O)(=O)c2ccc3c(c2)OCCO3)CC1	4	.	.	.	.	.	.	.

Assay outcomes deposited in PubChem by several laboratories.
